In PubChem BioAssay (NCI):
Compounds without any hit were thinned out: in the full panel of roughly 83,000, 20% have a hit.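 How to read the values: 0–100, growth inhibition (40 = 60% inhibited); 0, no net growth; -100 to 0, cell death (-40 = 40% of starting cells died; -100 = all dead).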 Active and inactive are the calls of the source. How the source made its calls: active means growth percent below 10; inactive means the rest.

The compounds below were run on HL-60(TB) leukemia (assay: NCI-60 one-dose screen, 48 h (100 = growth as untreated, 0 = no growth, -100 = all killed)). Conditions: 10 µM unless noted.

SMILES	growth
CC(=O)Oc1cc(C)c(OC(C)=O)c(C)c1C	101% (inactive)
COc1ccc(NC(=O)/N=c2\oc3c(OC)cccc3cc2-c2cc3ccccc3[nH]2)cc1	142% (inactive)
O=C(NOC(=O)c1ccccc1)c1ccccc1	87.1% (inactive)
C=C(C)[C@@H]1CC[C@]2(C(=O)NCCNCCNCCN)CC[C@]3(C)[C@H](CC[C@@H]4[C@@]5(C)CC[C@H](O)C(C)(C)[C@@H]5CC[C@]43C)[C@@H]12	-24% [100 µM] (active)
C[C@H](C(=O)N(CCc1ccc(Cl)c(Cl)c1)Cc1cncs1)[C@@H]1CC[C@H](C[C@H](C)n2cc(CN3CCC(c4ccc(Cl)cc4)CC3)nn2)O1	-71.2% (active)
CCOC(=O)c1[nH]c(C)c(C(=O)O)c1C	91.6% (inactive)
NCCSSC/C=C\CSSCCN	59.1% (inactive)
CCOC(=O)c1nn(C2CCCCO2)c2ccc(NS(=O)(=O)c3ccc(C)cc3)cc12 (stereo not given)	97.6% (inactive)
CCN(CC)CCCN1C(=O)c2c(c(C)c3c(oc4cc(OC)ccc43)c2C)C1=O	95% (inactive)
C[C@]12CC[C@H]3[C@@H](CC[C@H]4C[C@@H](O)CC[C@@]43C)[C@@H]1CC(=O)C2	83% (inactive)
COc1ccc(-c2cc(NC(=O)Nc3ccc4ncsc4c3)no2)cc1	90.8% (inactive)
CC12CCC(/C(=C/NNc3ccc([N+](=O)[O-])cc3[N+](=O)[O-])C1=O)C2(C)C (stereo not given)	110% (inactive)
O=C(O)CCCc1cnc2c3sccc3nc(SCc3c(Cl)cccc3Cl)n12	-26.5% (active)
COc1ccc(N=C2C(=Nc3ccc(OC)cc3)N(c3ccc(N(C)C)cc3)C(=S)N2c2ccc(OC)cc2)cc1	24.6% (inactive)
CCCCCSB(SCCCCC)c1ccccc1	104% (inactive)
CN(CCOc1ccc(CC2SC(=O)NC2=O)cc1)c1ccccn1 (stereo not given)	128% (inactive)
Cc1ccc(C)n1-c1ccccc1-n1c(C)ccc1C	82.2% (inactive)
CC(=O)N1N=C(c2ccc3c(c2)OCO3)CC1c1c(C)nn(-c2ccccc2)c1N(C)Cc1ccccc1 (stereo not given)	85.6% (inactive)
COC1C(O)CC(OC2CC(OC3CC(O[C@@H]4C(=O)c5c(cc6cc(OC7CC(OC8CC(O)C(O)C(C)O8)C(O)C(C)O7)c(C)c(O)c6c5O)CC4[C@H](OC)C(=O)O)OC(C)C3O)OC(C)C2O)OC1C (stereo not given in full)	60.5% (inactive)
Cc1c2ccccc2nc2c1ccc1cccnc12	85.8% (inactive)

SMILES	growth
O=C(CNc1nc(-c2ccc(Cl)cc2)cs1)Nc1ccc(-c2nc3ccccc3s2)cc1	99.3% (inactive)
CCN(CC)c1ccc(N=Nc2cc(Cl)ccc2Cl)c(NC(=O)CCC(=O)O)c1	119% (inactive)
C[C@H]1c2ccccc2CN1CCCOc1cc2c(cc1OCC1CC1)C1(CCCC1)C(N)=N2	31% (inactive)
COc1cccc(C(=O)O)c1OC	106% (inactive)
O=C(Nc1ccc(Cl)cc1)N1NC(c2ccc(Cl)cc2)C=C1c1ccccc1 (stereo not given)	80.3% (inactive)
Oc1ccccc1-c1nnco1	96% (inactive)
COc1ccc([N+](=O)[O-])c(/C=C/C(=O)c2ccccn2)c1	88.9% (inactive)
COc1ccc(/C=N/Nc2cc(=O)[nH]c3ccc(Cl)cc23)cc1	45.3% (inactive)
COc1ccc(Nc2cc(NC(=O)CNc3cc(OC)c(Cl)c(OC)c3Cl)ncn2)cc1	75.1% (inactive)
O=C1ON=[N+](c2ccc(Cc3ccc([N+]4=NOC(=O)C4CN4CCOCC4)cc3)cc2)C1CN1CCOCC1 (stereo not given)	86.4% (inactive)
COc1ccc(/C=N\Nc2nc(SCCC(C)C)nc(-c3ccc(OC)cc3)c2C#N)cc1	34% (inactive)
O=c1oc2c(cc1-c1ccccc1)c[n+]([O-])c1ccccc21	97.7% (inactive)
CNC(=O)c1ccccc1Oc1nc(Nc2cc(OC)c(OC)c(OC)c2)ncc1Br	53.2% (inactive)
NCCCNc1nc2ccccc2c2c(=O)c3cc(F)ccc3sc12	-28.1% (active)
O=C1CCC23OC(c4ccccc4N12)C(O)C(O)C3O (stereo not given)	97% (inactive)
O=C(Nc1cccc(-n2cc(-c3ccncc3)c(-c3cc(O)cc(Cl)c3)n2)c1)Nc1ccc(Cl)c(Cl)c1	-23.4% (active)
C#CC(OC(=O)N(C)C)(c1ccccc1)c1ccc(F)cc1 (stereo not given)	127% (inactive)
COc1ccc(/C=C/C(c2cc(OC)c(OC)c(OC)c2)n2cncn2)cc1 (stereo not given)	-17.9% (active)
Cc1cn(C2CC(N=[N+]=[N-])C(COP(=O)(O)OP(=O)(O)OP(=O)(O)O)O2)c(=O)[nH]c1=O (stereo not given)	-96.5% (active)
CCOC(=O)COc1ccc2c(c1)O/C(=C\c1ccc(O)cc1)C2=O	112% (inactive)
